Measured values: PubChem BioAssay (EPA / NIEHS)
Inconclusive results are not listed. The source holds several records for some structures; these can differ, active in one and inactive in another. Activity calls are given as the source filed them. The calls were made as follows: active = hit-call score of the fitted dose curve at least 0.9, where 1 is the maximum; inconclusive = response in the unintended direction; inactive = score below 0.9.

How the values were obtained:
[1] = biological target: Estrogen receptor (Homo sapiens) (UniProt P03372); test: ATG_hERa_XSP1: Attagene TRANS-FACTORIAL Multi-Species (XSP1) HepG2 Assay for human Estrogen Receptor (ESR1) (AID 2283780)
Estrogen receptor (Homo sapiens), sequence (P03372 whole entry, looked up, the tested form may be a part): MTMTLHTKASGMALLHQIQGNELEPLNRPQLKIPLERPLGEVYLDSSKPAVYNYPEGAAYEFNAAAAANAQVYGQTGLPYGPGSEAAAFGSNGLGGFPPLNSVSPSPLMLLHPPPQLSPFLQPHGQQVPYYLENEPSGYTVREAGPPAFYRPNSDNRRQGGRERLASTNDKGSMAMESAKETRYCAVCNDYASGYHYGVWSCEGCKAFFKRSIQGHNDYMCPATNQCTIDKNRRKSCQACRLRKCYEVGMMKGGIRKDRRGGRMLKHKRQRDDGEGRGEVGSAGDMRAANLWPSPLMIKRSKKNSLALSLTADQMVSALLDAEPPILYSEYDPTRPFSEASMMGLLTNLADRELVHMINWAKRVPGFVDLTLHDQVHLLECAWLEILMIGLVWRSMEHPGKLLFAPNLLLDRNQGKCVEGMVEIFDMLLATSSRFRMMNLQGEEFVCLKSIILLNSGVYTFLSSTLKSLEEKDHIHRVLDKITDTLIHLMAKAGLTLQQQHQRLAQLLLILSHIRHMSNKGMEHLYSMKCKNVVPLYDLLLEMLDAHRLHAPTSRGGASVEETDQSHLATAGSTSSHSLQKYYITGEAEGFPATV
Outline: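 Reporter transcripts from multiplexed GAL4-UAS units driven by NR-Gal4 chimeras in transiently transfected HepG2 were measured by RT-PCR with capillary electrophoresis 24 h post-dose, with 3 nM 6-alpha-fluorotestosterone present; gain-of-signal relative to DMSO.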

[2] = system: turtle Estrogen Receptor (ESR1), gene 101933533; test: ATG_trERa_XSP1: Attagene TRANS-FACTORIAL Multi-Species (XSP1) HepG2 Assay for turtle Estrogen Receptor (ESR1) (AID 2283781)
Outline: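 Transactivation measured 24 h post-dose as reporter mRNA (RT-PCR, fluorescent capillary electrophoresis) from an NR-Gal4 turtle ER construct in HepG2. Medium included 3 nM 6-alpha-fluorotestosterone; increase over DMSO fitted.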

[3] = ACEA_ER_AUC_viability: ACEA Biosciences xCELLigence Real-Time Cell Analysis on Estrogen Receptor Agonism for Viability (AID 2283782);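 also: hit means loss of impedance signal meaning reduced cell growth or viability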
Outline: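 Viability endpoint: reduced impedance area under the curve relative to DMSO, recorded by real-time electrode sensing over ~80 h of continuous exposure. Duplicate plates of T47D in hormone-depleted medium; eight concentrations, 1:4 dilutions, 100 uM maximum.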

[4] = system: turtle Androgen Receptor (AR), gene 101947425; test: ATG_trAR_XSP1: Attagene TRANS-FACTORIAL Multi-Species (XSP1) HepG2 Assay for turtle Androgen Receptor (AR) (AID 2283786)
Outline: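 Partial androgen stimulation is provided by 3 nM 6-alpha-fluorotestosterone in a multi-species trans-factorial panel expressing a turtle AR–GAL4 fusion in HepG2. After 24 h, reporter mRNA is measured by RT-PCR and capillary electrophoresis and fitted upward against DMSO.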

[5] = biological target: Estrogen receptor beta (Homo sapiens) (UniProt Q92731); test: ATG_hERb_XSP1: Attagene TRANS-FACTORIAL Multi-Species (XSP1) HepG2 Assay for human Estrogen Receptor (ESR2) (AID 2283788)
Estrogen receptor beta (Homo sapiens), sequence (Q92731 whole entry, looked up, the tested form may be a part): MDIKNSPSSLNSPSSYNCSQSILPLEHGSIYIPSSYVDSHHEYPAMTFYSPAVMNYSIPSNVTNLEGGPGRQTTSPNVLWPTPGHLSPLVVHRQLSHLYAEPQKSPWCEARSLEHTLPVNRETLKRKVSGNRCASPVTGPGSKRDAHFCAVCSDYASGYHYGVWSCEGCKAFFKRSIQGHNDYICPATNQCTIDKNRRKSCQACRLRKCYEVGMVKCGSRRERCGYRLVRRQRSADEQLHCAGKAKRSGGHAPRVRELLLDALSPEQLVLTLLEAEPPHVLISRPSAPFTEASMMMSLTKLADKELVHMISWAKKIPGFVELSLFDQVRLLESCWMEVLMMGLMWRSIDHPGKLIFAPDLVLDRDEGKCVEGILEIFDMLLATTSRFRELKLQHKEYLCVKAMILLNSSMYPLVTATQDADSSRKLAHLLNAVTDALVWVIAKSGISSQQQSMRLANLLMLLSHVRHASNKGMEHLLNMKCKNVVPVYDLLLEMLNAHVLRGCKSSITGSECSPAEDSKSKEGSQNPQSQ
Outline: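 HepG2 cells transiently transfected with multiplexed GAL4-UAS reporter units carrying chimeric human ERβ-Gal4; 24 h compound exposure with 3 nM 6-alpha-fluorotestosterone present. Reporter mRNA quantified by RT-PCR, FAM labelling and capillary electrophoresis; gain-of-signal fitted versus DMSO.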

AR (gene 367) [6] = biological target: AR (gene 367) (UniProt P10275); test: ACEA_AR_agonist_80hr: ACEA Biosciences xCELLigence Real-Time Cell Analysis on Androgen Receptor Agonism for Proliferation (AID 2283783);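 also: hits increase impedance growth signal above DMSO baseline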
AR (gene 367), sequence (P10275 whole entry, looked up): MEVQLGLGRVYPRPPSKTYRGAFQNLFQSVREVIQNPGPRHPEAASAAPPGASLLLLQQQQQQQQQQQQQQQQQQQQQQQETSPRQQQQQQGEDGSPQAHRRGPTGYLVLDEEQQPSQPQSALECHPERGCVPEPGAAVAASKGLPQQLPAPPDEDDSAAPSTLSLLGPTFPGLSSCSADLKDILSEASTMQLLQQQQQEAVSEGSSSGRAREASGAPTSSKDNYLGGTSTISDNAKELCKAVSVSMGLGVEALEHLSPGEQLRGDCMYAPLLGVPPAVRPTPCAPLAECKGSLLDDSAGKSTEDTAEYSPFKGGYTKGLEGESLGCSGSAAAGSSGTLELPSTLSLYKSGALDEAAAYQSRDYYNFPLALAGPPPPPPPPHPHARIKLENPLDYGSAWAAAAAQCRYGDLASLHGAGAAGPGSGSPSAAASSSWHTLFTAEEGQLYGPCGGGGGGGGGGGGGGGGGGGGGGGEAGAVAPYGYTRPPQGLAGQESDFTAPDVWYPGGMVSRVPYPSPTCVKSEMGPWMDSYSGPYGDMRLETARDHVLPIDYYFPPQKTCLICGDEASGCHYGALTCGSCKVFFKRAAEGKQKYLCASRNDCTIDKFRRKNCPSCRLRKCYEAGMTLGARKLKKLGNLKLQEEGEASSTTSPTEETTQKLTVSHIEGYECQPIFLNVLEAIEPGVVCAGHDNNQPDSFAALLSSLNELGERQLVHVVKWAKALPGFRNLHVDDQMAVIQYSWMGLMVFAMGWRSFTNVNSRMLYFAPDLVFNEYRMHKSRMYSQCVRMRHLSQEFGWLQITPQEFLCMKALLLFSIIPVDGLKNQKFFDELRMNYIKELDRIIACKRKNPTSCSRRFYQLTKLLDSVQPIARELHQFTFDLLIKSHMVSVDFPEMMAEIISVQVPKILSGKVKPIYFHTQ
Outline: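 Eight concentrations, 1:4 serial dilution from a 100 uM final top, in biological duplicate. Impedance-based real-time growth of 22Rv1 cells after overnight baseline, recorded hourly and read at 80 hours. Controls: testosterone, MG132, assay media.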

AR (gene 367) [7] = biological target: AR (gene 367) (UniProt P10275); test: ACEA_AR_antagonist_80hr: ACEA Biosciences xCELLigence Real-Time Cell Analysis on Androgen Receptor Antagonism for Proliferation (AID 2283787);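 also: 22Rv1 human prostate cancer cells with growth followed by electrical impedance; hits lower the impedance growth signal relative to DMSO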
Outline: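 Impedance-based real-time growth of 22Rv1 prostate cells, read 80 h after dosing. Eight concentrations, 1:4 series, top 100 uM final (0.5% DMSO), n = 2; signal decrease scored against DMSO.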

[8] = biological target: GAL4 Transcription Factor (Internal Marker), GAL4 (gene 855828) (UniProt P04386); test: ATG_GAL4_XSP1: Attagene TRANS-FACTORIAL Multi-Species (XSP1) HepG2 Assay for GAL4 Transcription Factor (Internal Marker) (AID 2283789)
GAL4 Transcription Factor (Internal Marker), GAL4 (gene 855828), sequence (P04386 whole entry, looked up, the tested form may be a part): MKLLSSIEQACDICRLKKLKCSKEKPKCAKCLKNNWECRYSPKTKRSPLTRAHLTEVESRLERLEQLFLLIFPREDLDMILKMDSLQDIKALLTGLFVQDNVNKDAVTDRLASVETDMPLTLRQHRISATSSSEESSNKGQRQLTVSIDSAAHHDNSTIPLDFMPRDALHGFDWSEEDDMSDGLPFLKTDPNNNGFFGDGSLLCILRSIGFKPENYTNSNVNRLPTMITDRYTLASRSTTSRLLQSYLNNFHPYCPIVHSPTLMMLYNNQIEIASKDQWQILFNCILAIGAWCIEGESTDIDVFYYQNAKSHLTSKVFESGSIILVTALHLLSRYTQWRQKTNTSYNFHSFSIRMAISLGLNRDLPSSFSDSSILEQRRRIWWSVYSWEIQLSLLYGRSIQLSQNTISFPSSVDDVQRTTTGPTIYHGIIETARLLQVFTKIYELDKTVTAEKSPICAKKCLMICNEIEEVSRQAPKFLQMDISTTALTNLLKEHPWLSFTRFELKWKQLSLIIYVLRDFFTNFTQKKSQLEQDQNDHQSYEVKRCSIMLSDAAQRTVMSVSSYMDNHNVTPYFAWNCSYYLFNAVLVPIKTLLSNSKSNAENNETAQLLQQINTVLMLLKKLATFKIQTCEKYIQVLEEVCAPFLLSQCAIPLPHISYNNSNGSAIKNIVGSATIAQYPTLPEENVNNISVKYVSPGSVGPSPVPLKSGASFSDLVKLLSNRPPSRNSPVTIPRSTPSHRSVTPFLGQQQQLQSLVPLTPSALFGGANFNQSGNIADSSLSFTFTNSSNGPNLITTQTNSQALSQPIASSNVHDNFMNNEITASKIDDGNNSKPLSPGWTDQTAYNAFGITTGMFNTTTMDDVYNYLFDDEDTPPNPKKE
Outline: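 This background-control endpoint measures GAL4-driven reporter mRNA via RT-PCR and capillary electrophoresis of labelled fragments. Transiently transfected HepG2 cells were treated 24 h, with 3 nM 6-alpha-fluorotestosterone included, and gain-of-signal was fitted against DMSO.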

[9] = STM_H9_NormalizedViability: Cytotoxicity Assessment at 120 hours in the Stemina devTOX quickPredict H9 human embryonic stem cell (hESC)-based Assay (AID 2283784)
Outline: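 Here, H9 cells received test compound with daily medium renewal. Each plate included methotrexate references (1uM, 5 nM), 0.1% DMSO and media blanks; CellTiter-Fluor RFU was normalized to DMSO.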

COP(=S)(OC)Oc1nc(Cl)c(Cl)cc1Cl
AC50 [1]: 27.1 µM (active)
AC50 [2]: 27.9 µM (active)
AC50 [3]: 79 µM (active)
AC50 [4]: 25.3 µM (active)
AC50 [5]: 27.1 µM (active)

Cc1cc(Cl)ccc1OCC(=O)O
outcome (AR (gene 367) [6]): inactive
outcome (AR (gene 367) [7]): inactive

Oc1ccccc1-c1ccccc1
AC50 [3]: 78 µM (active)

CC(C)Oc1cc(-n2nc(C(C)(C)C)oc2=O)c(Cl)cc1Cl
AC50 [1]: 6.88 µM (active)
AC50 [2]: 20.8 µM (active)
AC50 [3]: 81.9 µM (active)
outcome [4]: inactive
AC50 [5]: 100 µM (active)
outcome [8]: inactive

C=CCC1=C(C)[C@@H](OC(=O)[C@@H]2[C@@H](C=C(C)C)C2(C)C)CC1=O
AC50 [3]: 89.8 µM (active)
outcome [9]: inactive

CCc1nn(C)c(C(=O)NCc2ccc(C(C)(C)C)cc2)c1Cl
outcome [3]: inactive
AC50 [9]: 2.12 µM (active)

CC(C)(C)c1ccc(CSc2cnn(C(C)(C)C)c(=O)c2Cl)cc1
outcome [1]: inactive
outcome [2]: inactive
AC50 [9]: 0.12 µM (active)
outcome [4]: inactive
outcome [5]: inactive

OC(c1ccc(Cl)cc1)(c1cncnc1)c1ccccc1Cl (stereo not given)
AC50 [1]: 2.22 µM (active)
AC50 [2]: 2.12 µM (active)
outcome [3]: inactive
outcome [9]: inactive
AC50 [5]: 1.98 µM (active)

CS/C(C)=N/OC(=O)N(C)SN(C)C(=O)O/N=C(\C)SC
AC50 [3]: 24.8 µM (active)
outcome (AR (gene 367) [6]): inactive
AC50 (AR (gene 367) [7]): 76.7 µM (active)

CNC(=S)S
outcome [3]: inactive

CC1COC(Cn2cncn2)(c2ccc(Oc3ccc(Cl)cc3)cc2Cl)O1 (stereo not given)
AC50 [3]: 83.2 µM (active)
AC50 [9]: 6.39 µM (active)

CCOC(=O)CC(SP(=S)(OC)OC)C(=O)OCC (stereo not given)
AC50 [9]: 78.9 µM (active)
AC50 (AR (gene 367) [7]): 88.6 µM (active)

C=CCC1=C(C)C(OC(=O)C2C(C=C(C)C)C2(C)C)CC1=O (stereo not given)
AC50 [3]: 87.8 µM (active) [middle of 5 runs]
outcome [3]: inactive

COc1nc(NC(C)C)nc(NC(C)C)n1
outcome [9]: inactive

CCCCOC(=O)c1ccccc1C(=O)OCCCC
AC50 [1]: 19.9 µM (active)
outcome [2]: inactive
AC50 [3]: 78.3 µM (active)
outcome [3]: inactive
AC50 [9]: 50 µM (active)
outcome [8]: inactive

CCNc1nc(Cl)nc(NC(C)C)n1
outcome [3]: inactive
outcome [9]: inactive

C=CC1(C)OC(=O)N(c2cc(Cl)cc(Cl)c2)C1=O (stereo not given)
AC50 [1]: 100 µM (active)
AC50 [2]: 100 µM (active)
outcome [3]: inactive
outcome [9]: inactive
outcome [5]: inactive
outcome [8]: inactive

CON(C)C(=O)Nc1ccc(Cl)c(Cl)c1
AC50 [1]: 9.61 µM (active)
AC50 [2]: 26.7 µM (active)
outcome [3]: inactive
outcome [9]: inactive

CCON=C(CC)C1=C(O)CC(c2c(C)cc(C)cc2C)CC1=O (stereo not given)
outcome [3]: inactive
outcome (AR (gene 367) [7]): inactive

Cc1ccc(-c2c(Cl)nc(C#N)n2S(=O)(=O)N(C)C)cc1
outcome (AR (gene 367) [6]): inactive
AC50 (AR (gene 367) [7]): 14.1 µM (active)

CCNc1nc(Cl)nc(NCC)n1
outcome [9]: inactive

O=C(O)c1nc(Cl)ccc1Cl
outcome [3]: inactive

COC(=O)N(OC)c1ccccc1COc1ccn(-c2ccc(Cl)cc2)n1
outcome [1]: inactive
outcome [2]: inactive
AC50 [3]: 92.3 µM (active)
AC50 [9]: 0.5 µM (active)
outcome [5]: inactive
outcome [8]: inactive

CN(C)C(=S)SSC(=S)N(C)C
AC50 [3]: 91 µM (active)
outcome (AR (gene 367) [6]): inactive
AC50 [9]: 50 µM (active)
AC50 (AR (gene 367) [7]): 20.6 µM (active)

Fc1ccc(Oc2ccnc3cc(Cl)cc(Cl)c23)cc1
AC50 [3]: 80.2 µM (active)

COc1ccc(C(c2ccc(OC)cc2)C(Cl)(Cl)Cl)cc1
AC50 [1]: 0.821 µM (active)
AC50 [2]: 1.32 µM (active)
AC50 [3]: 88.6 µM (active)
outcome [5]: inactive
outcome [8]: inactive

CCCCNC(=O)OCC#CI
AC50 [3]: 5.58 µM (active)
